Experimental findings from PubChem BioAssay (NCI) are described below.

This is part of a sample that, as a whole, favours compounds with a hit. Of some 83,000 tested, about 20% had one in any assay.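 Plates (96-well) were seeded with cells, treated with compound at one concentration, and incubated for 48 hours before percent growth was determined.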 A number with no mark means an inactive call. Calls of active or inactive are those of the source. Rule for the calls: active = growth percent below 10; inactive = the rest.

Test in all cases: NCI-60 one-dose screen, 48 h (100 = growth as untreated, 0 = no growth, -100 = all killed)
Common to all, as to details: 10 µM

For assay [1], the system named is NCI-H23 lung.
Assay [2] concerns NCI-H226 lung.
Assay [3] concerns HOP-62 NSCLC.
In assay [4] the test system is NCI-H460 lung.
The subject of assay [5] is NCI-H522 lung.
Assay [6] deals with A549/ATCC NSCLC.
The test system of assay [7] is 786-0 renal.
Assay [8] deals with COLO 205 colon.
The subject of assay [9] is DU-145 prostate.
For assay [10], the system named is K-562 leukemia.
Assay [11] concerns MALME-3M melanoma.
The test system of assay [12] is MDA-MB-231 breast.
The test system of assay [13] is RXF 393 renal.
Assay [14] deals with SF-268 CNS.
In assay [15] the test system is SF-295 CNS.
For assay [16], the system named is SF-539 CNS.
For assay [17], the system named is UACC-257 melanoma.
The subject of assay [18] is M14 melanoma.

`COc1cc2cc(Oc3ccc(NC(=O)c4ccccc4)cc3)c(C)nc2cc1OC`: the growth in assay [1] is 83.5%; in [2], 9.16% (active); in assay [3], 43.8%; in assay [4] it was 94.8%; in [5], 7.6% (active); in assay [6], 89.6%. For the same molecule, the growth in [7] is 118%; in assay [8], 109%; in [9], 100%; in assay [10], 88.1%; in assay [11] it was 93.6%; in [12], 66%. For the same molecule, the growth in assay [13] is 53.3%; in [14] it was 65.5%; in [15], 72.2%; in [16], 97.6%; in assay [17], 95.2%; in assay [18], 121%.
Take `CCN(CC)CCNc1ccc(C)c2sc3cc(Cl)ccc3c(=O)c12`: the growth is 55% in assay [1]; 75.2% in assay [2]; 66.9% in assay [3]; 1.44% (active) in assay [4]; 42.7% in [5]; 31.1% in assay [6]. Also, the growth is 43.3% in [7]; -67.3% (active) in assay [8]; 43.5% in [9]; -51% (active) in [10]; -26.4% (active) in [11]; -15.9% (active) in assay [12]. Moreover, the growth is 12.9% in assay [13]; 47% in assay [14]; 70% in assay [15]; 66.3% in assay [16]; -28.2% (active) in assay [17]; -64.9% (active) in [18].
For the molecule `CS(=O)(=O)c1nccc(-c2c(-c3cccc(OCCc4ccccc4)c3)nc3sccn23)n1`, the growth is 95.6% in [1]; 81.4% in assay [2]; 93% in assay [3]; 106% in [4]; 90.5% in assay [5]; 101% in assay [6]. In addition, the growth in assay [7] is 108%; in assay [8], 103%; in assay [9] it was 108%; in [10], 95.5%; in assay [11], 102%; in [12], 93.7%. Further, the growth was 118% in assay [13]; 106% in assay [14]; 109% in assay [15]; 103% in assay [16]; 101% in assay [17]; 114% in assay [18].
As for `COc1ccc2c(c1)C(=O)/C(=C/c1ccc([N+](=O)[O-])o1)O2`, the growth is -59% (active) in [1]; -13.7% (active) in [2]; -45.3% (active) in assay [3]; -46.8% (active) in assay [4]; -85% (active) in [5]; -5.34% (active) in [6]. The growth in assay [7] is -71% (active); in assay [8] it was -81.6% (active); in [9], -85% (active); in assay [10], -34.8% (active); in assay [11] it was -77.8% (active); in assay [12] it was -76.9% (active). For the same molecule, the growth is -78.3% (active) in [13]; -72.7% (active) in assay [14]; 3.29% (active) in assay [15]; -49.8% (active) in [16]; -85.6% (active) in assay [17]; -64.2% (active) in assay [18].
In the case of `CN(C)CCOc1cccc(-c2nc3sccn3c2-c2ccnc(S(C)(=O)=O)n2)c1`, the growth was 100% in assay [1]; 92.3% in assay [2]; 79% in [3]; 94.9% in [4]; 103% in [5]; 97.9% in assay [6]. Further, the growth is 95.9% in assay [7]; 106% in [8]; 93% in assay [9]; 101% in [10]; 101% in assay [11]; 80.2% in assay [12]. The growth in assay [13] is 104%; in [14], 101%; in [15], 100%; in assay [16], 86.6%; in assay [17], 106%; in assay [18], 105%.
In the case of `COc1cccc(CNc2cccc3cn[nH]c23)c1O`, the growth in [1] is 94.9%; in assay [2], 87.6%; in assay [3], 95.3%; in [4] it was 111%; in [5], 86.3%; in [6], 90.6%. The growth in [7] was 105%; in assay [8], 110%; in [9] it was 100%; in assay [10] it was 126%; in assay [11], 88.3%; in assay [12], 72.8%. Moreover, the growth in assay [13] was 113%; in [14] it was 106%; in assay [15] it was 108%; in assay [16], 94.7%; in [17] it was 99%; in assay [18], 98.7%.
Consider `O=C1/C(=C/c2ccc([N+](=O)[O-])s2)Oc2cc(Cl)ccc21`, for which the growth is 14.7% in [1]; 81.2% in [2]; 31.6% in [3]; 1.6% (active) in assay [4]; -78.2% (active) in [5]; 4.06% (active) in assay [6]. Further, the growth in assay [7] was 14.3%; in assay [8], -28.3% (active); in assay [9] it was 32.2%; in assay [10], -8.29% (active); in assay [11], -49.5% (active); in [12], -71.7% (active). The growth in assay [13] was -49.6% (active); in assay [14] it was -59.4% (active); in assay [15], 52.1%; in assay [16], -10.9% (active); in assay [17], 31.7%; in assay [18], 2.51% (active).
Consider `Oc1cccc(-c2nc3sccn3c2-c2ccncn2)c1`, for which the growth in assay [1] was 92.1%; in assay [2] it was 94.4%; in assay [3], 103%; in assay [4], 97.8%; in [5], 98.9%; in assay [6] it was 100%. Also, the growth was 95.7% in [7]; 32.1% in assay [8]; 106% in [9]; 90% in assay [10]; -8.47% (active) in [11]; 81.4% in assay [12]. The growth is 67.3% in assay [13]; 106% in assay [14]; 101% in assay [15]; 98.8% in assay [16]; 31% in assay [17]; 19.4% in assay [18].
As to `O=C(N/N=C/c1ccc(Cl)cc1)c1ccc(Cc2n[nH]c(=O)c3cccnc23)cc1`, the growth in assay [1] is 90.6%; in assay [2], 96.1%; in assay [3], 97.3%; in [4] it was 109%; in assay [5] it was 89%; in assay [6], 103%. Also, the growth in [7] was 101%; in assay [8], 104%; in assay [9] it was 112%; in assay [10] it was 106%; in [11], 93.2%; in assay [12] it was 102%. The growth in assay [13] is 91.2%; in assay [14], 98.6%; in assay [15], 101%; in [16] it was 89.7%; in assay [17], 97.1%; in [18], 99.6%.
For the molecule `O=C(CCCSc1nc(-c2ccccc2)cc(-c2ccc(Cl)cc2)n1)NO`, the growth was 9.38% (active) in [1]; 10.6% in assay [2]; 12.5% in assay [3]; -9.81% (active) in assay [4]; 7.31% (active) in assay [5]; 5.6% (active) in [6]. Also, the growth was 9.83% (active) in assay [7]; 10.1% in assay [8]; 14.2% in [9]; 8.59% (active) in assay [10]; 4.49% (active) in [11]; 17.7% in assay [12]. The growth in assay [13] is -19.2% (active); in assay [14] it was 14.3%; in assay [15], 4.46% (active); in [16], -27.2% (active); in [17], 8.34% (active); in [18], 5.54% (active).
As to `C=CCn1c(SCC(=O)Nc2ccc(C(=O)/C=C/c3cc(OC)c(OC)c(OC)c3)cc2)nnc1-c1cc(-c2ccc(Cl)cc2)nc2ccccc12`, the growth in [1] was 88.7%; in [2], 89.1%; in [3] it was 97.5%; in assay [4], 93.1%; in [5], 83.1%; in [6] it was 96.7%. Also, the growth was 74.2% in assay [7]; 115% in assay [8]; 95.3% in assay [9]; 75.9% in [10]; 97.8% in assay [11]; 75% in assay [12]. For the same molecule, the growth was 59.4% in [13]; 90.9% in assay [14]; 98% in [15]; 84.3% in assay [16]; 102% in [17]; 95.5% in assay [18].
`COc1ccc(/C=C2\CCCC3C2=Nc2ccccc2NC3c2ccc(OC)cc2)cc1` (stereo not drawn): the growth in [1] is 78.7%; in assay [2] it was 94.9%; in assay [3], 128%; in [4], 94.8%; in [5], 6.67% (active); in assay [6], 88.5%. Moreover, the growth in assay [7] is 101%; in assay [8], 116%; in [9], 101%; in assay [10] it was 50.9%; in assay [11], 94.3%; in assay [12] it was 82.4%. Moreover, the growth is 99.9% in assay [13]; 102% in [14]; 89.8% in assay [15]; 135% in [16]; 81.9% in assay [17]; 71.1% in [18].
Turning to `COc1ccc(C(c2ccc(OCCN(C)C)cc2)c2cc3ccccc3c3ccccc23)cc1` (stereo not drawn), the growth is 78.4% in assay [1]; 87.5% in [2]; 92.5% in assay [3]; -28.6% (active) in assay [4]; 75% in assay [5]; 55% in [6]. For the same molecule, the growth in assay [7] was 50.6%; in assay [8], -50.6% (active); in [9], 34.2%; in assay [10], -29.9% (active); in [11], -43.4% (active); in [12], 17.1%. Besides, the growth in assay [13] was 49.5%; in assay [14], 67.3%; in [15] it was 58%; in [16], 66.9%; in [18] it was -72.3% (active).
